From PubChem
In the library only some 5.3% were active in any assay of this set; here they are far more common.
SUMO Mot1 rescue – yeast Mot1-301 growth rescue at high temperature, primary screen, SUMOylation pathway inhibitor project, S. cerevisiae, ATP luminescence, 38.5C; S. cerevisiae Mot1-301 growth rescue; percent above DMSO median, 100 means doubled; growth rescue, % at 18.8 µM; 320,000 tested, 1% active;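 active = every valid replicate shows activation above 250% relative to neutral control wells; inactive = the rest, any valid replicate at or below 250%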;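 also: OY570 slx delta 5 strain wells were the positive control but not used for scaling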
HIF act – HIF pathway transcriptional activators, primary screen, cell-based, U2OS HRE-luciferase, luminescence. U2OS HRE-luciferase reporter; normalized: DMSO 0%, desferrioxamine 100%. activation, % at 7.5 µM (by protocol). 300,000 tested, 0.32% active;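 active = mean activation of at least 10% of the iron chelator positive control signal, with at least half of replicates also reaching 10%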
PfM18AAP inh – PfM18AAP inhibitors, malaria aminopeptidase, primary screen, biochemical, QFRET, recombinant enzyme. 290,000 tested, 1.2% active. AID 1822, 2009. inhibition, % at 7.35 µM. H-Glu-NHMec fluorogenic cleavage;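 active = inhibition above the campaign mean inhibition over all tested compounds plus 3 SD, cut at about 28% in these data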;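 also: 0% = plate median of test compound wells and 100% = 2 mM ZnCl2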
ALR inh – inhibitors of human ALR sulfhydryl oxidase, primary screen, biochemical, H2O2 detection, HRP-luminol luminescence, single point; purified ALR, DTT oxidation; inhibition, % (no concentration beside the values); 290,000 tested, 3.8% active; AID 485317, 2010;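 active = mean replicate inhibition above about 79%, with every replicate also reaching it, limit read from the data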
Target sequence (P55789 whole entry, looked up): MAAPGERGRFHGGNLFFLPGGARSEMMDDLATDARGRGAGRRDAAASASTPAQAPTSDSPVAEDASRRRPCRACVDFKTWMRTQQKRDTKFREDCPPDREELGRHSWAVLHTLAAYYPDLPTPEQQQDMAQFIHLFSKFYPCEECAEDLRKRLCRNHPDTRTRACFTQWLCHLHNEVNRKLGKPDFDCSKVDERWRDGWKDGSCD
An asterisk follows results filed as active.

For CCCn1cnc2cc(NCc3cccc(OC)c3)ccc21 the results were SUMO Mot1 rescue -27, PfM18AAP inh 14 and ALR inh 95*.
Fc1ccc2cc(-c3ccccc3)ncc2c1 was read as SUMO Mot1 rescue 122 and ALR inh 3.
COc1ccc(S(=O)(=O)N2CCC(C(=O)Nc3ccccc3N3CCCC3)CC2)cc1OC was read as SUMO Mot1 rescue 6, HIF act 0, PfM18AAP inh 14 and ALR inh 97*.
For O=C(CCN1C(=O)/C(=C/c2ccco2)SC1=S)Nc1ccc(C(=O)O)c(O)c1 the results were SUMO Mot1 rescue 1, HIF act 0 and PfM18AAP inh 28*.
For Cn1c(-c2ccccc2)cnc1NCc1cc2c(cc1[N+](=O)[O-])OCO2 the results were SUMO Mot1 rescue -9, HIF act 0, PfM18AAP inh 2 and ALR inh 98*.
Screening COc1ccccc1NC(=S)NNC(=O)c1cc(C)n(C)n1 returned SUMO Mot1 rescue -9, HIF act 3, PfM18AAP inh 12 and ALR inh 77*.
CCOC(=O)Cc1c(C)c2ccc(N(CC)CC)cc2oc1=O was read as HIF act 1, PfM18AAP inh 6 and ALR inh 10.
CCOC(=O)C1(C)C=C(Nc2ccc(OC)cc2)C(=O)N1c1ccc(OC)cc1 (configuration not stated) was read as SUMO Mot1 rescue 1, HIF act 0, PfM18AAP inh 0 and ALR inh -5.
Cc1ccccc1[C@]1(C)ON(c2ccccc2C(F)(F)F)C1=O was read as SUMO Mot1 rescue 62 and ALR inh 3.
Screening COCCNC(=O)CS(=O)Cc1nc(-c2ccc(Cl)cc2)oc1C (configuration not stated) returned SUMO Mot1 rescue -17, HIF act 0 and PfM18AAP inh -1.
`O=C1NN(c2ccccc2)C(=O)/C1=C\c1ccccc1OCC(=O)N1CCOCC1` gave SUMO Mot1 rescue 4, HIF act 0, PfM18AAP inh -10 and ALR inh 99*.
For COc1ccc(CN2C(=O)[C@H]3Cc4c([nH]c5ccccc45)C(C)(C)N3C2=O)cc1 the results were SUMO Mot1 rescue 16, HIF act -1 and ALR inh -10.
Cc1cc(C)nc(SCc2csc(-c3ccccc3)n2)n1 was read as SUMO Mot1 rescue -13, HIF act 1, PfM18AAP inh 1 and ALR inh 99*.
`CCOc1cc(Cl)c(S(=O)(=O)NCCCn2ccnc2)cc1Cl` gave SUMO Mot1 rescue 356*, HIF act 0, PfM18AAP inh -17 and ALR inh -11.
Screening OCCOCCn1c(C(CO)Nc2nc(-c3ccc(Cl)cc3)cs2)nc2ccccc21 (configuration not stated) returned SUMO Mot1 rescue -9, HIF act 0 and ALR inh 95*.
O=C(Nc1ccccc1C(=O)N1CCCC1)c1cccc(S(=O)(=O)N2CCCCC2)c1 was read as SUMO Mot1 rescue -14, HIF act 0, PfM18AAP inh -1 and ALR inh -33.
Cc1nc(C(=O)N(C)C)nn1-c1cc(Cl)ccc1Cl was read as SUMO Mot1 rescue 275, HIF act 0, PfM18AAP inh 0 and ALR inh 12.
c1ccc(Oc2cccc(Oc3ccccc3)n2)cc1 was read as SUMO Mot1 rescue -13, HIF act 0 and ALR inh -1.
`CCOC(=O)c1ccc(NC(=O)CSC2=NC(=O)C(CC)C(=O)N2)cc1` (configuration not stated) gave SUMO Mot1 rescue 122, HIF act 0, PfM18AAP inh 22 and ALR inh 99*.
`Cc1c(N=C2SCC(=O)N2/N=C/c2ccccc2Cl)c(=O)n(-c2ccccc2)n1C` gave SUMO Mot1 rescue 164, HIF act -47, PfM18AAP inh -1 and ALR inh -10.
Cc1onc(C(=O)NC(C)c2ccccc2)c1[N+](=O)[O-] (configuration not stated) was read as SUMO Mot1 rescue 24, HIF act 0, PfM18AAP inh -2 and ALR inh 0.
`O=C(O)c1ccc(C(=O)C(=O)c2ccccc2)cc1` gave SUMO Mot1 rescue -12, HIF act -1, PfM18AAP inh 8 and ALR inh -10.
For C#CCSc1ncc(S(=O)(=O)c2ccccc2)c(=O)[nH]1 the results were SUMO Mot1 rescue 20, HIF act 0 and PfM18AAP inh -2.
Screening CCOC(=O)C1CCN(C(=S)Nc2ccc(CC)cc2)CC1 returned HIF act 1, PfM18AAP inh -3 and ALR inh -3.
CCc1ccc(-c2nc(CS(=O)CC(=O)NCCCN3CCOCC3)c(C)o2)cc1 (configuration not stated) was read as SUMO Mot1 rescue 2, HIF act -1, PfM18AAP inh -2 and ALR inh 100*.
CCc1cccc(NC(=O)CSC2=NS(=O)(=O)c3ccccc32)c1 was read as SUMO Mot1 rescue -7, HIF act 1, PfM18AAP inh 0 and ALR inh 99*.
Screening CC(C)c1ccc(/C=N/Nc2cc(N3CCOCC3)nc(N3CCOCC3)n2)cc1 returned SUMO Mot1 rescue -2, PfM18AAP inh -1 and ALR inh 6.
For O=C(CN1CCN(C(=O)c2cccc(F)c2)CC1)NC1CCCCC1 the results were SUMO Mot1 rescue -3, HIF act 0 and PfM18AAP inh -11.
`CCN(CCNC(=O)C1CC(=O)N(CCc2ccccc2)C1)c1ccccc1` (configuration not stated) gave SUMO Mot1 rescue -7, HIF act 1, PfM18AAP inh 27 and ALR inh 99*.
Screening CCOc1ccc(Nc2nc(Cc3nnc(SCC(=O)NCc4ccco4)n3CC)cs2)cc1 returned SUMO Mot1 rescue -12, HIF act 0, PfM18AAP inh 30* and ALR inh 11.
Screening COc1cccc(C2/C(=C(\O)c3ccc4c(c3)OCCO4)C(=O)C(=O)N2CCN(C)C)c1 (configuration not stated) returned SUMO Mot1 rescue 352*, PfM18AAP inh -4 and ALR inh -1.
For C=CCn1c(N)c(C(=O)Nc2ccc(C)cc2)sc1=S the results were SUMO Mot1 rescue 1, HIF act 2, PfM18AAP inh 9 and ALR inh 17.
Screening Cc1ccc(NC(=O)CSc2nc3ccccc3c(=O)n2CCCC(=O)NCCCN2CCOCC2)cc1 returned SUMO Mot1 rescue 2, HIF act 0, PfM18AAP inh -3 and ALR inh 2.
For O=C(Nc1cccc(-c2cnc3ccccc3n2)c1)c1cccc(NC(=O)c2ccco2)c1 the results were SUMO Mot1 rescue 5, HIF act 1, PfM18AAP inh -4 and ALR inh 2.
For CCCn1nnnc1NCc1cccc(OC)c1 the results were SUMO Mot1 rescue 10, HIF act 2, PfM18AAP inh 0 and ALR inh -2.
`CC(=O)N1CCC2(CC1)NC(=O)N(c1ccccc1)N2` gave SUMO Mot1 rescue 149, HIF act 0, PfM18AAP inh 6 and ALR inh 98*.
For Cc1ccc2c(c1)-c1ccccc1S(=O)(=O)N2 the results were SUMO Mot1 rescue 5, HIF act 0, PfM18AAP inh -3 and ALR inh 95*.
